Assay outcomes as filed in PubChem.
Hits are enriched below; roughly 3.9% of the tested compounds scored in any of these assays.
Eya2 inh – qHTS Assay for Inhibitors of the Phosphatase Activity of Eya2; recombinant Eya2, OMFP fluorescence dephosphorylation (OMFP is methylfluorescein phosphate); Protein phosphatase EYA2 (Homo sapiens), O00167; hit rate 0.006% among 330,000; Potency, µM (top dose mostly 76.9 µM), without a hit: top-dose activity, negative = inhibition, most hits filed as inhibitors; also: potency is read from the fitted curve at half-maximal effect; % is scaled to controls: 0 for no effect and ±100 for the full control effect
Target sequence (O00167 whole entry, looked up): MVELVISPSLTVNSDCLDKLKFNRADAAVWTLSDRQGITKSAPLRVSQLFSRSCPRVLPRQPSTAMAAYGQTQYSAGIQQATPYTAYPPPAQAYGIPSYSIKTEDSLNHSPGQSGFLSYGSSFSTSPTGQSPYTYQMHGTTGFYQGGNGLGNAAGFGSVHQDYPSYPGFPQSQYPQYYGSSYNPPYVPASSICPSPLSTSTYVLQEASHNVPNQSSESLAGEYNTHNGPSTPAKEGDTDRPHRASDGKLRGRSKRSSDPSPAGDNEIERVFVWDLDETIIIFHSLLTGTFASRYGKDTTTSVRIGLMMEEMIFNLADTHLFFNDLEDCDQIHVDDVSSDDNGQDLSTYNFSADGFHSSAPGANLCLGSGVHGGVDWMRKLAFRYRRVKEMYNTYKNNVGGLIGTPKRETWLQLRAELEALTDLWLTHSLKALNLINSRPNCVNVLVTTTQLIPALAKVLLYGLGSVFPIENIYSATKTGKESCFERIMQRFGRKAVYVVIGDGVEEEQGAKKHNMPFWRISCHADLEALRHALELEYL
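Eya2 protein (added as 0.2 uM solution) was preincubated with compound for 10 min at ambient temperature in 50 mM HEPES pH 7.5, 50 mM NaCl, 5 uM MgCl2, 0.05% BSA, 1 mM DTT. OMFP (added at 50 uM) then reacted 10 min; fluorescence read at 485/525 nm.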
D1 antagonist – Antagonist of Human D 1 Dopamine Receptor: qHTS | HEK293 TREx D1 cells, calcium flux, dopamine EC80; hits give low values | activity change, negative = inhibition, % at 10 µM | hit rate 3.2% among 360,000; in the data active = activity change below about -30%; also: % is scaled to controls: 0 for no effect and ±100 for the full control effect
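Antagonism measured as reduced calcium response to an EC80 dopamine addition following 180 s compound pre-read; cells were inducible HEK293 Trex D1 plated overnight at 30 C, read kinetically at 1 cycle/sec.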
GALK inh – qHTS Assay for Inhibitors of Human Galactokinase (GALK) | P51570 | AID 1868, 2009 | hit rate 0.007% among 270,000 | Purified GALK, Kinase-Glo residual ATP luminescence | Potency, µM (doses to about 57.5 µM), for the others: top-dose activity change, negative = inhibition, actives largely listed as inhibitors; also: potency is read from the fitted curve at half-maximal effect; % is scaled to controls: 0 for no effect and ±100 for the full control effect
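Galactose (100 uM) and ATP (35 uM) were turned over by 5 nM GALK for 1 h at RT. Kinase-Glo Plus then converted the remaining ATP into a luminescent signal.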
USP2a inh – qHTS Assay for Inhibitors of Ubiquitin-specific Protease USP2a Using CHOP2 as the Reporter; Ubiquitin carboxyl-terminal hydrolase 2 (Homo sapiens), O75604; USP2 core, Ub-CHOP2 coupled fluorogenic reporter, 485/531; Potency, µM (series often up to 38.3 µM), inactives show at the highest dose activity change, negative = inhibition, usual class: inhibitors; hit rate 0.01% among 330,000; AID 463254, 2010;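 also: potency is read from the fitted curve at half-maximal effect; plate controls were DMSO wells for no effect and full inhibition by NEM control for full effect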
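USP2 core (10nM final) preincubated 30min RT with compound in 20mM Tris-HCl pH 8.0, 2mM CaCl2, 2mM beta-mercaptoethanol, 0.05% CHAPS; 25nM Ub-CHOP2 plus 25nM reporter substrate added, fluorescence (Ex485/Em531) read after 60min.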
D1 PAM – Potentiators of Human D1 Dopamine Receptor: qHTS. HEK293 TREx D1 cells, calcium flux, dopamine EC20 potentiation. D(1A) dopamine receptor (Homo sapiens), P21728. potentiation, % at 10 µM. hit rate 0.036% among 360,000. AID 504651, 2011; in the data active = potentiation above about 30%; also: 0% is about no effect
D1 ag – Allosteric Agonists of the Human D1 Dopamine Receptor: qHTS; D(1A) dopamine receptor (Homo sapiens), P21728; HEK293 T-REx D1 cells, calcium flux, agonist mode; activation, % at 2 µM; hit rate 1% among 360,000; in the data active = activation above about 30%; also: 0% is about no effect
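Inducible HEK293 T-REx D1 cells, force-coupled to calcium signalling, were plated at 4000 cells/well with tetracycline and held overnight at 30 C. After no-wash calcium dye loading, compound-evoked calcium rise over 180 s flagged agonists.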
An asterisk follows results filed as active; nt = not tested or not shown; ! = not active in a repeat. Unless noted, calls follow the shape of the dose curve; as a rule, active = well fitted inhibition curve with a large enough effect; inconclusive = small, poorly fitted or top-dose-only effect, or effect the other way; inactive = flat fitted curve, though single readings scatter.

SMILES	Eya2 inh	D1 antagonist	GALK inh	USP2a inh	D1 PAM	D1 ag
CCOC(=O)c1c(C)sc(-c2c(-c3cccc(Cl)c3)[nH]c3c2c(=O)n(C)c(=O)n3C)c1O	nt	-12	nt	nt	15	315*
Nc1nc(-c2ccc(Cl)cc2)nc(-c2ccc(Cl)cc2)n1	-3%	-35*	-1%	6%	-3	1
O=C(COc1ccc(Cl)cc1)N1CCN(C(=O)c2cccs2)CC1	-11%	-61*	6%	-1%	-2	6
CCCCCCCCCCCCOC(=O)C[N+](C)(C)C	-4%	-35*	4%	0%	5	44*
COc1ccc(OC)c(NC(=O)Nc2ccc(Cl)cc2)c1	-8%	-43*	1%	-1%	-9	0
Cc1cccc(N2CCN(CCCNC(=O)c3ccc(NC(=O)C4=CSCCO4)cc3)CC2C)c1 (stereo not drawn)	-12%	-40*	-2%	0%	-16	18
CC(C)Oc1ccc(CNC(=O)c2ccc(NC(=O)c3nsc4ccccc34)cc2)cc1	nt	-12	nt	nt	-1	7
O=C(N/N=C/c1c[nH]c2ccccc12)c1cccc([N+](=O)[O-])c1	-11%	-18	nt	1%	-13	1
CN1CCN(c2ccc(NC(=O)CSc3nnnn3-c3ccccc3Cl)cc2)CC1	7%	-83*	12%	3%	-10	12
CCOC(=O)C1CCN(S(=O)(=O)c2cc(-c3onc(C)c3C)ccc2OC)CC1	nt	30	nt	nt	-1	1
COC(=O)c1cn(C(=O)c2ccc(OC)c(OC)c2)c2ccccc12	5%	-47*	1%	1%	0	3
O=S(=O)(NCCN1CCCC1)c1cccc2cccnc12	3%	-5	1%	0%	-1	1
Cc1cccc(C(=O)NCCc2nc3ccccc3n2Cc2ccc(Cl)cc2)c1	nt	-1	nt	nt	2	10
CCOC(=O)c1c(C)n(-c2ccccc2)c2ccc(O)cc12	12%	-70*	1%	0%	-6	4
CCOc1ccccc1C(=O)NC1CCN(CC(=O)Nc2cc(OC)ccc2OC)CC1	-4%	-31*	2%	-2%	-11	0
COc1ccc(CCNC(=O)C(=O)NCC2OCCCN2S(=O)(=O)c2cc(C)ccc2C)cc1 (stereo not drawn)	0%	-44*	0%	-11%	3	1
CCOC(=O)c1c(C)n(C)c2ccc(OC)c(NC(=O)CN3CCSCC3)c12	4%	6	0%	1%	2	1
O=C(Nc1ccccc1)c1ccccc1NS(=O)(=O)c1ccc(Cl)s1	-4%	-35*	-5%	-2%	-8	30
O=S(=O)(NCCC1=CCCCC1)c1ccccc1Br	-1%	20	nt	1%	-5	5
N#Cc1nc(Cc2ccccc2)oc1NCc1ccccc1Cl	-8%	-37*	-2%	-11%	-5	9
COc1cccc(Nc2nc(-c3sc(C)nc3C)cs2)c1	-19%	-28	5%	-5%	-17	0
O=C(COC(=O)C1C2CC3OC(=O)C1C3C2)Nc1ccc(Br)cc1 (stereo not drawn)	9%	7	-1%	6%	nt	33*
COC(=O)c1ccc(NC(=O)CN2C(=O)c3cccc4cccc2c34)cc1	nt	1	nt	nt	-4	0
c1ccc(CCN2CCN=C2Nc2ccccc2)cc1	-3%	-12	nt	1%	-6	19
CCOc1ccc(NC(=O)Cn2c(=O)oc3cc(S(=O)(=O)NC4CCCC4)ccc32)cc1	nt	19	nt	nt	-2	0
SMILES	Eya2 inh	D1 antagonist	GALK inh	USP2a inh	D1 PAM	D1 ag
[O-][n+]1c2c(c3c4non(O)c4ccc31)CCCC2	9%	-31*	0%	3%	-4	21
O=C(Oc1ccccc1N1C(=O)C2CC=CCC2C1=O)c1ccc(Br)cc1 (stereo not drawn)	2%	-10	nt	0%	-7	1
COc1ccc(CCNC(=O)CN(c2ccccc2)S(=O)(=O)N(C)C)cc1	nt	-7	nt	nt	2	-1
Cn1nnnc1Sc1ncnc2scc(-c3ccccc3C(F)(F)F)c12	8%	-36*!	nt	1%	8	1
Cc1ccc(CNC(=O)C2COc3ccccc3C2)cc1 (stereo not drawn)	nt	-14	nt	nt	-2	4
Cc1cccc(OCC(=O)Nc2ccncc2)c1C	1%	-1	-2%	-1%	-10	13
O=C(NCCCN1CCN(c2ccc(F)cc2)CC1)c1sc2ncccc2c1-n1cccc1	nt	-37*	nt	nt	-4	-1
COc1cc(N)c(Cl)cc1C(=O)N[C@H]1CCN(CCCOc2ccc(F)cc2)C[C@H]1OC	-12%	-3	nt	-2%	-2	12
CC(CCN1CCN(c2ccc(F)cc2)CC1)c1ccccc1 (stereo not drawn)	-10%	-62*	4%	-3%	0	7
COc1ccc(-c2csc(/C(C#N)=C/Nc3ccc4c(c3)OCCO4)n2)cc1	13%	7	0%	9%	1	3
Cc1cc(NC(=O)/C=C/c2cccc(F)c2)n(-c2nc3ccccc3[nH]2)n1	-1%	-25	nt	2%	-13	2
CCOC(=O)c1ccc(NC(=O)c2oc(=O)c3ccccc3c2-c2ccccc2)cc1	nt	-48*	nt	nt	0	5
O=[N+]([O-])c1ccc(N=Nc2c(Cl)cc(O)cc2Cl)cc1	2%	-46*	6%	4%	-13	21
O=C(COc1ccc2cc(Br)ccc2c1)N1CCOCC1	-8%	nt	nt	4%	nt	nt
CCOC(=O)C1=C(CNCCOc2ccc(OC)cc2)NC(=O)NC1c1ccc2c(c1)OCO2 (stereo not drawn)	-14%	-33*	0%	1%	-3	9
CCOc1ccccc1NC(=O)C(=O)c1cc(C)n(-c2cccc(C)c2C)c1C	nt	2	nt	nt	-3	7
